The source of these data is PubChem BioAssay (NCI).

Structures are written as SMILES. About 83,000 compounds went through this panel and 20% of them were active in at least one assay; those are over-represented in the sample as a whole.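 Cell lines were cultured in 96-well plates, exposed to a single compound concentration, and assessed for percent growth 48 hours later.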 Active and inactive are the calls of the source. Rule for the calls: active = growth percent below 10; inactive = the rest.

The first assay deals with MDA-MB-435 melanoma. Nature of the assay: NCI-60 one-dose screen, 48 h (100 = growth as untreated, 0 = no growth, -100 = all killed). The conditions noted are these: 10 µM unless noted.
In the case of `CC1=C(NCCN2CCCC2)C(=O)c2c(OCc3ccc(F)c(Cl)c3)cccc2C1=O`, the growth was 40% (inactive).
Consider `CN1CCN(Cc2ccc(NC(=O)c3cncc(C#Cc4cnc(N)c5cccnc45)c3)cc2C(F)(F)F)CC1`, for which the growth is 7.67% (active).
Same read-out and setting: the value for `C/C(=C(/c1ccc(O)cc1)c1ccc(OCCN2CCCC2)cc1)c1ccccc1` was 39.9% (inactive); that for `c1ccc2sc(SCCCn3ccnc3)nc2c1` was 97.6% (inactive); that for `COC(=O)C12C3C(=O)N(c4ccc(OC)cc4)C(=O)C3C(c3cn(-c4ccccc4)nc3C)N1[C@H](c1cn(-c3ccccc3)nc1C)[C@@H]1C(=O)N(c3ccc(OC)cc3)C(=O)[C@@H]12` (stereo partly specified) was 102% (inactive).
Same read-out and setting: the value for `CCc1ccc(C(c2ccc(CC)cc2)C(Cl)(Cl)CCl)cc1` was 102% (inactive).
Take `Cc1ccc(C2CC3c4ccccc4C2C2CCCCN32)cc1` (stereo unspecified): the growth is 97.8% (inactive).
On the same count and under the same terms, the value for `CCOC(=O)C(=Cc1ccccc1F)C(=O)OCC` was 84.6% (inactive); that for `CCN(CC)CCCNc1cc(OC)cc2nc3cc(Cl)ccc3nc12` was -90.4% (active); that for `O=C(/C=C/c1cc2ccccc2[nH]c1=O)/C=C/c1cc2ccccc2[nH]c1=O` was -41.6% (active).
On the same count and under the same terms, the result for `Cc1cc(-c2nc3ccccc3s2)ccc1NC(=O)COc1ccc(Cl)cc1` reads 113% (inactive); that for `COc1cc(OC)c(/C=C/S(=O)(=O)Cc2cnc(OC)c(N)c2)c(OC)c1`, 13.4% (inactive).
For `COc1ccc(/C=C2\N=C3Sc4cc(Cl)ccc4C(=O)N3C2=O)cc1`, the growth is 102% (inactive).
On to `O=C([C@@H](COCc1ccccc1)N1C(=O)[C@@H](N2C(=O)OC[C@@H]2c2ccccc2)[C@H]1/C=C/c1ccccc1)N1CCC(CCN2CCCCC2)CC1`, for which the growth is 97.7% (inactive).

The subject of another assay is SW-620 colon. Described as above. Conditions: 10 µM unless noted.
In the case of `O=[N+]([O-])c1cccc(-c2nc3sccn3c2-c2ccnc(NCCCNS(=O)(=O)c3cccc(F)c3)n2)c1`, the growth was 22.9% (inactive).
For the compound `Cc1ccc(Nc2nc(N)nc(Nc3ccc4ccccc4c3)n2)cc1`, the growth was 23.5% (inactive).
As for `C=C1C(=O)O[C@H]2[C@H]1CC/C(Cn1cc(Cn3ccc4cc(Cl)ccc43)nn1)=C\CC[C@@]1(C)O[C@@H]21`, the growth is -75.7% (active).
Still for that read-out and setting: the value for `COc1ccc2nc3cc(Cl)ccc3c(N3CCN(c4nccc(Nc5ccccc5)n4)CC3)c2c1` was 59.7% (inactive); that for `COc1ccc(-c2nn(-c3ccccc3)cc2/C=C/C(=O)OCc2cn(-c3ccc(F)c(Cl)c3)nn2)cc1` was 100% (inactive); that for `COc1ccc(C2CC(=O)Nc3c2c(C)nn3-c2nc3ccccc3[nH]2)cc1` (stereo unspecified) was 48.2% (inactive).
As to `CSc1nc(NCCO)c(C#N)c(-c2cccc(N)c2)n1`, the growth was 103% (inactive).
On to `COc1cccc(/C=C2/C(=O)N(Cc3ccco3)SC2=S)c1OC`, for which the growth is 98.4% (inactive).
Consider `COc1ccc2nc3cc(Cl)ccc3c(N3CCN(c4nccc(Nc5ccc(Cl)cc5)n4)CC3)c2c1`, for which the growth is 73.7% (inactive).
As to `NCc1cn2cc(Cl)sc2n1`, the growth is 106% (inactive).
Take `COc1ccc(/C=C/C(=O)c2ccc(NC(=O)c3cc4cc5ccccc5nc4s3)cc2)cc1OC`: the growth was 105% (inactive).
Regarding `CC(=O)N1CC(Nc2ccc(OC(F)(F)F)cc2)=CC1=O`, the growth is 27.8% (inactive).
Still for that read-out and setting: the result for `COc1ccc(/C=N\NC(=O)CN2CCN(c3cc4c(cc3F)c(=O)c(C(=O)N/N=C/c3ccc(OC)cc3)cn4C3CC3)CC2)cc1` reads 101% (inactive).
Consider `CC1=C(NCCN2CCCC2)C(=O)c2c(OCc3ccc(F)c(Cl)c3)cccc2C1=O`, for which the growth is 78.8% (inactive).
As for `CN1CCN(Cc2ccc(NC(=O)c3cncc(C#Cc4cnc(N)c5cccnc45)c3)cc2C(F)(F)F)CC1`, the growth is 1.78% (active).
`C/C(=C(/c1ccc(O)cc1)c1ccc(OCCN2CCCC2)cc1)c1ccccc1`: the growth is 67.8% (inactive).
`c1ccc2sc(SCCCn3ccnc3)nc2c1`: the growth was 97.4% (inactive).
Still for that read-out and setting: the value for `CCc1ccc(C(c2ccc(CC)cc2)C(Cl)(Cl)CCl)cc1` was 86.8% (inactive).
On the same count and under the same terms, the result for `Cc1ccc(C2CC3c4ccccc4C2C2CCCCN32)cc1` (stereo unspecified) reads 106% (inactive); that for `CCN(CC)CCCNc1cc(OC)cc2nc3cc(Cl)ccc3nc12`, -36.9% (active).
For `O=C(/C=C/c1cc2ccccc2[nH]c1=O)/C=C/c1cc2ccccc2[nH]c1=O`, the growth was -39.5% (active).
The same measure, in the same setting: the value for `O=C([C@@H](COCc1ccccc1)N1C(=O)[C@@H](N2C(=O)OC[C@@H]2c2ccccc2)[C@H]1/C=C/c1ccccc1)N1CCC(CCN2CCCCC2)CC1` was 98% (inactive).
